# Results as given in article PMC7862700, “An all-to-all approach to the identification of sequence-specific readers for epigenetic DNA modifications on cytosine”.
# Tests used:
# Assay in all cases: DAPPL (digital affinity profiling via proximity ligation, sequencing); 10 mM Tris-HCl pH 7.5, 50 mM NaCl, 1 mM DTT, 4% glycerol, room temperature, 30 min; GST-TFs on glutathione beads, 16-mer random dsDNA library, 0.1% formaldehyde crosslink after washing; high values mean tight binding
# FLI1 = target: T1, FLI1 (Homo sapiens, UniProt Q01543 1-452); conditions: protein: recombinant; tags: N-terminal GST; dsDNA, one strand shown
# T1 sequence: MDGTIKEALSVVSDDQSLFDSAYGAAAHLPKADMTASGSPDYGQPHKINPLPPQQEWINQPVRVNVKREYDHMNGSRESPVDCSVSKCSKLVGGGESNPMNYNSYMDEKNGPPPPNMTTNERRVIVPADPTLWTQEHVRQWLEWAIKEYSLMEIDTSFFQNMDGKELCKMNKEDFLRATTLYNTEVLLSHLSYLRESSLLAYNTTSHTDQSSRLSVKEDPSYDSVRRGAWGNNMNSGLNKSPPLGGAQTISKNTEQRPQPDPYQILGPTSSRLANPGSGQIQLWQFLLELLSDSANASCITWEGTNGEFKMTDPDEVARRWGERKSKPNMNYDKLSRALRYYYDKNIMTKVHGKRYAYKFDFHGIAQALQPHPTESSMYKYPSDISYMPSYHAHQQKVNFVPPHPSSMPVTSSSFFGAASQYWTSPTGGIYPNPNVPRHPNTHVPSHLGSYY
# How it was run: (§1)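 Human transcription factors fused to GST were expressed in yeast, captured on glutathione beads, given DNA barcodes and pooled with a GST-only negative control. Pools were incubated with 200 nmole of a 16-mer random double-stranded DNA library in Tris/NaCl/DTT/glycerol buffer at room temperature for 30 min. They were then washed, crosslinked with 0.1% formaldehyde, proximity-ligated (BsaI/T4 ligase, 1 h, 37 °C), PCR-amplified and sequenced on an Illumina NextSeq500. Binding signal is each 6-mer's read frequency for a factor divided by its frequency for the GST control.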
# ELK1 = target: T2, ELK1 (Homo sapiens, UniProt P19419 1-428); conditions: protein: recombinant; tags: N-terminal GST; dsDNA, one strand shown
# T2 sequence: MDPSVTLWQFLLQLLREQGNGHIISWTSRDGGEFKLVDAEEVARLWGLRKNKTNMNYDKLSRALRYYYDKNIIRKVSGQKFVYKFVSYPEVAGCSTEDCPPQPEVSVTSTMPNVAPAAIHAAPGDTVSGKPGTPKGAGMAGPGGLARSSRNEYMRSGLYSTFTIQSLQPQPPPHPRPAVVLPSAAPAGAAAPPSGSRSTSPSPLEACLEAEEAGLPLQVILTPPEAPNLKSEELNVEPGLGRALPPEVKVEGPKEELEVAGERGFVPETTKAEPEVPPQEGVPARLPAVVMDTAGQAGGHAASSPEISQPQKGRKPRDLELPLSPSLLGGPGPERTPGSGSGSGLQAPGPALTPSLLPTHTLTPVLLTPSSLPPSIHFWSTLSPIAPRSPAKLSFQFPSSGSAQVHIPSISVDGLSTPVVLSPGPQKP
# How it was run: as §1
# GABPA = target: T3, GABPA (Homo sapiens, UniProt Q06546 1-454); conditions: protein: recombinant; tags: N-terminal GST; dsDNA, one strand shown
# T3 sequence: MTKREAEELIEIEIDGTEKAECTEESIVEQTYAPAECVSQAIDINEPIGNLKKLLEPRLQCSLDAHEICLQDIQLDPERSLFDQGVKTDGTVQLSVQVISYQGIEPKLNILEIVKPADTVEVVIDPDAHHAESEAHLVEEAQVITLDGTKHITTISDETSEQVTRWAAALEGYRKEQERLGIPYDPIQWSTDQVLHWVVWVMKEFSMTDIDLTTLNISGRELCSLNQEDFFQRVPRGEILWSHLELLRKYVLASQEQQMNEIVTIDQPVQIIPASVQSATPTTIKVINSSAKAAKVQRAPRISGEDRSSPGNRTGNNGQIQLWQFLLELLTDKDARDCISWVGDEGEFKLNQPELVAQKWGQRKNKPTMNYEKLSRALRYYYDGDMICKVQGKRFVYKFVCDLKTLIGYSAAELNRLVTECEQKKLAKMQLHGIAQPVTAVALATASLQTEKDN
# How it was run: as §1
# ERG = target: T4, ERG (Homo sapiens, UniProt P11308 1-479); conditions: protein: recombinant; tags: N-terminal GST; dsDNA, one strand shown
# T4 sequence: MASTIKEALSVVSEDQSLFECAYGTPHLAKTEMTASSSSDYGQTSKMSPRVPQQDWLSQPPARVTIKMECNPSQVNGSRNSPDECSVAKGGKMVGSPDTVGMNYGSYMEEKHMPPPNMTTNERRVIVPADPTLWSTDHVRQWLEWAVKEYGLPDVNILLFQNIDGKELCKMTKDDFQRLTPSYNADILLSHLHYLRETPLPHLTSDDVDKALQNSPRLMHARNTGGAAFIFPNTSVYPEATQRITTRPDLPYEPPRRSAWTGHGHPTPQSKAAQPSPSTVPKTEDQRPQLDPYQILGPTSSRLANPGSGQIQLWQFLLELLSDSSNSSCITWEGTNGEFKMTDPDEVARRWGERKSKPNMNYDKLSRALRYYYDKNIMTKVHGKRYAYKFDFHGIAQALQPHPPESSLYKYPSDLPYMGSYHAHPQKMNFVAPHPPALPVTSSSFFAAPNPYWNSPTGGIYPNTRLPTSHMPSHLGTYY
# How it was run: as §1
# ELF1 = ELF1 (Homo sapiens, UniProt P32519 1-619); conditions: protein: recombinant; tags: N-terminal GST; dsDNA, one strand shown
# Sequence of ELF1 (P32519 whole entry): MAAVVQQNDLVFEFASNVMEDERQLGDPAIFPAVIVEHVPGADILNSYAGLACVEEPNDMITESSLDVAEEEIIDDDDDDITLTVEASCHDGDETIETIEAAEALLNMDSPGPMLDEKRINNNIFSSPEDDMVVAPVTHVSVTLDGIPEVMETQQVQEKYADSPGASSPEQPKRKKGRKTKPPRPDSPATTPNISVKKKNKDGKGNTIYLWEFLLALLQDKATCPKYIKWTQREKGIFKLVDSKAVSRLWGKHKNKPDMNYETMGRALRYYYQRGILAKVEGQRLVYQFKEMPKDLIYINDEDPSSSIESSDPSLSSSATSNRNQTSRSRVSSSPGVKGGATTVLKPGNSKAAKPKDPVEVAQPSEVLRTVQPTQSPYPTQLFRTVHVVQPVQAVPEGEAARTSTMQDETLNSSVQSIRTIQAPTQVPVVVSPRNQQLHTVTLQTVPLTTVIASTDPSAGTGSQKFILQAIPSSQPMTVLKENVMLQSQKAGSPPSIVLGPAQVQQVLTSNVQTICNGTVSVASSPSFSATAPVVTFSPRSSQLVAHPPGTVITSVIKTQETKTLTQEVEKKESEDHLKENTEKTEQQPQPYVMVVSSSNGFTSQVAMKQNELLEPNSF
# How it was run: as §1
# EHF = target: T5, EHF (Homo sapiens, UniProt Q9NZC4 1-300); conditions: protein: recombinant; tags: N-terminal GST; dsDNA, one strand shown
# T5 sequence: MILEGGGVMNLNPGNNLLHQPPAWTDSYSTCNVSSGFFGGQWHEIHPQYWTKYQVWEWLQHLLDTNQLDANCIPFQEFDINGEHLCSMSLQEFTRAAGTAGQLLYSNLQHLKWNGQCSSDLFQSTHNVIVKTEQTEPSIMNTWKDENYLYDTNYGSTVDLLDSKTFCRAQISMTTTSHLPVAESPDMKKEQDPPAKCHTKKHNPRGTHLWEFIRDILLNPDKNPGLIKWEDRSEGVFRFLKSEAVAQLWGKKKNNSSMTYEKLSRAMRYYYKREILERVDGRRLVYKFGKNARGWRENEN
# How it was run: as §1
# SPI1 = SPI1 (Homo sapiens, UniProt P17947 1-270); conditions: protein: recombinant; tags: N-terminal GST; dsDNA, one strand shown
# How it was run: as §1
# SPIB = SPIB (Homo sapiens, UniProt Q01892 1-262); conditions: protein: recombinant; tags: N-terminal GST; dsDNA, one strand shown
# Sequence of SPIB (Q01892 whole entry): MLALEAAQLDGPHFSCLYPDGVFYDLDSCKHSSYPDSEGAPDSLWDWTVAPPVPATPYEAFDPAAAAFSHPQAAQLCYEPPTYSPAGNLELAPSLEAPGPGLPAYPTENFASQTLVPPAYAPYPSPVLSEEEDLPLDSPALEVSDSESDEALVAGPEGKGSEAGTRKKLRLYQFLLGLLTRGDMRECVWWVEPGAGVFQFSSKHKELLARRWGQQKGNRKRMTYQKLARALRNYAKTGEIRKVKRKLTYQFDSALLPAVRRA
# How it was run: as §1
# ELK3 = target: T6, ELK3 (Homo sapiens, UniProt P41970 1-407); conditions: protein: recombinant; tags: N-terminal GST; dsDNA, one strand shown
# T6 sequence: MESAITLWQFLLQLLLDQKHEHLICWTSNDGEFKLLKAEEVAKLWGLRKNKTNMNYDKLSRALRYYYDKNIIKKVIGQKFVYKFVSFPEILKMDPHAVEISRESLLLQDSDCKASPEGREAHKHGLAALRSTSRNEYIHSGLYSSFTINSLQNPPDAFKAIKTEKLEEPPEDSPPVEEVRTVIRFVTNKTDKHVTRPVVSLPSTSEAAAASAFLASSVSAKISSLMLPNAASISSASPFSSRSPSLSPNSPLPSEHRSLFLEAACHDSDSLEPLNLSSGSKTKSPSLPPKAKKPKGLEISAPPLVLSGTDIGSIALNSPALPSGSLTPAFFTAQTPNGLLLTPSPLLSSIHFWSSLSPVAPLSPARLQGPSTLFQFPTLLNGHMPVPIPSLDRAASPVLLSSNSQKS
# How it was run: as §1
# FEV = target: T7, FEV (Homo sapiens, UniProt Q99581 1-238); conditions: protein: recombinant; tags: N-terminal GST; dsDNA, one strand shown
# T7 sequence: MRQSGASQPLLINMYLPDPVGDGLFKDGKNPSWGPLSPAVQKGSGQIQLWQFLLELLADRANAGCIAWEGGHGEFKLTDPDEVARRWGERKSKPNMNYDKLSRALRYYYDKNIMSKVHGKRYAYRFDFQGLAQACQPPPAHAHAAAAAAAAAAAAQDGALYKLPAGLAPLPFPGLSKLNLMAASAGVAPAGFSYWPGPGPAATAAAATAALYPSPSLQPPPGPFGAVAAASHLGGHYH
# How it was run: as §1
# ETV5 = ETV5 (Homo sapiens, UniProt P41161 1-510); conditions: protein: recombinant; tags: N-terminal GST; dsDNA, one strand shown
# Sequence of ETV5 (P41161 whole entry): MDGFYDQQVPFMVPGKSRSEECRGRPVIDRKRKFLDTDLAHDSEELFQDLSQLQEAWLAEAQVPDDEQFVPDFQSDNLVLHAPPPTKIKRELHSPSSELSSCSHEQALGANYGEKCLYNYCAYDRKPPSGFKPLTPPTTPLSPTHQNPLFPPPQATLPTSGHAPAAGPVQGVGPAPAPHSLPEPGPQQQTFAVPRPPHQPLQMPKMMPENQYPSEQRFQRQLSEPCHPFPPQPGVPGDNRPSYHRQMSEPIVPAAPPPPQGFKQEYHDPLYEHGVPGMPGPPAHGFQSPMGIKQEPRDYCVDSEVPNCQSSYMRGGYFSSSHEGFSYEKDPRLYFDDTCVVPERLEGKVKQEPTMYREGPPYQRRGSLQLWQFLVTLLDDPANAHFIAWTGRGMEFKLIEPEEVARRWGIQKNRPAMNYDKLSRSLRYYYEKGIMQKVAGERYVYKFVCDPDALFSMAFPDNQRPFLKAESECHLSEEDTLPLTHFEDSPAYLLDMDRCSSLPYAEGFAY
# How it was run: as §1
# HSF1 = HSF1 (Homo sapiens, UniProt Q00613 1-529); conditions: protein: recombinant; tags: N-terminal GST; chain copies: 3; dsDNA, one strand shown
# Sequence of HSF1 (Q00613 whole entry): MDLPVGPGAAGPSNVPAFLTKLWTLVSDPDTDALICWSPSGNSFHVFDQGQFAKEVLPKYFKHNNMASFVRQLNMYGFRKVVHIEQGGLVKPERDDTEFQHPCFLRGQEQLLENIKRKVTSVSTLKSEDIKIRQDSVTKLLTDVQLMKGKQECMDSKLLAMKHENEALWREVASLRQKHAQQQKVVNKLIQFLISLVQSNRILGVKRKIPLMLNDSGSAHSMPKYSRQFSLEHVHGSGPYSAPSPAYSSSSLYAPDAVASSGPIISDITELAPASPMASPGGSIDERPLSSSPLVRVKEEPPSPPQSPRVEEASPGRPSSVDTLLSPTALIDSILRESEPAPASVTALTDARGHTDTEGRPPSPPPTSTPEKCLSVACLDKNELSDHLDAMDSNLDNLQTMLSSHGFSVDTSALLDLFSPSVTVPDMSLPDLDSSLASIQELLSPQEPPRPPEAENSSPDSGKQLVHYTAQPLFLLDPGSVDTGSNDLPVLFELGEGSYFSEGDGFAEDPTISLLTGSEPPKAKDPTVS
# How it was run: as §1
# SPIC = target: T8, SPIC (Homo sapiens, UniProt Q8N5J4 1-248); conditions: protein: recombinant; tags: N-terminal GST; dsDNA, one strand shown
# T8 sequence: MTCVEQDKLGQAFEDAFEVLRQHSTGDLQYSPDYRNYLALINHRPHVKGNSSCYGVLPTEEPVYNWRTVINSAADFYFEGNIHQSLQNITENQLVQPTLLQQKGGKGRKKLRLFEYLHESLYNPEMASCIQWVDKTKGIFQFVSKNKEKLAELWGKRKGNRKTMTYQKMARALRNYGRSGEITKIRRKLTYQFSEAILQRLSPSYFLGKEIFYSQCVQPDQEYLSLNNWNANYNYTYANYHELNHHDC
# How it was run: as §1
# ELF4 = ELF4 (Homo sapiens, UniProt Q99607 1-663); conditions: protein: recombinant; tags: N-terminal GST; dsDNA, one strand shown
# Sequence of ELF4 (Q99607 whole entry): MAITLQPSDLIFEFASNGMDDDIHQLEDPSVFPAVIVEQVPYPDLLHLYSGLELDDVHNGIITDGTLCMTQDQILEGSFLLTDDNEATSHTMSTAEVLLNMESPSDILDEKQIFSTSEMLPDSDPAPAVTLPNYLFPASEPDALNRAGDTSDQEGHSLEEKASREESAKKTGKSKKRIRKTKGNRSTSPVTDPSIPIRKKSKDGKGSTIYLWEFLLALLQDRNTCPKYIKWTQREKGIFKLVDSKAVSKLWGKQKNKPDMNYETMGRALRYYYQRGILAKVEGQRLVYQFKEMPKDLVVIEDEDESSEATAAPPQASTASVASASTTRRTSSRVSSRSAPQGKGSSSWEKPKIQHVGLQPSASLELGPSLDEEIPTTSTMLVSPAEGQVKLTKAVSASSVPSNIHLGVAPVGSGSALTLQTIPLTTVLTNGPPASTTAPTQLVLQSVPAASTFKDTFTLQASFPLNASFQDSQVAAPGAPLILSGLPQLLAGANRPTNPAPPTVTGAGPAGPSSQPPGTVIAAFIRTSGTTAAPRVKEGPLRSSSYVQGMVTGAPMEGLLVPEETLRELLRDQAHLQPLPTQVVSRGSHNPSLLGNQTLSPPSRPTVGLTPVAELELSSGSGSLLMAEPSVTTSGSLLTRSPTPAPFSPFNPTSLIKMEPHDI
# How it was run: as §1
# ELK4 = target: T9, ELK4 (Homo sapiens, UniProt P28324-2 1-405); conditions: protein: recombinant; tags: N-terminal GST; dsDNA, one strand shown
# T9 sequence: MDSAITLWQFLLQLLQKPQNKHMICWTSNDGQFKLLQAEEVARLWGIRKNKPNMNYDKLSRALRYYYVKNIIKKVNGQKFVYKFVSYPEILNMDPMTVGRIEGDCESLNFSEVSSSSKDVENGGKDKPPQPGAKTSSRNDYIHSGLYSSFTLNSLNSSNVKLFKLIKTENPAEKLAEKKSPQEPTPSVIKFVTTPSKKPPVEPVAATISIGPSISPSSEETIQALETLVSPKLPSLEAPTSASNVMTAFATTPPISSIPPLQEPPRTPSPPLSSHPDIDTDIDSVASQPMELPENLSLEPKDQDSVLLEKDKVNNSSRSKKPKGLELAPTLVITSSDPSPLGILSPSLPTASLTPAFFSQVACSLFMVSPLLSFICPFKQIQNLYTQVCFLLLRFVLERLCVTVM
# How it was run: as §1
# ETV2 = target: T10, ETV2 (Homo sapiens, UniProt O00321 1-342); conditions: protein: recombinant; tags: N-terminal GST; dsDNA, one strand shown
# T10 sequence: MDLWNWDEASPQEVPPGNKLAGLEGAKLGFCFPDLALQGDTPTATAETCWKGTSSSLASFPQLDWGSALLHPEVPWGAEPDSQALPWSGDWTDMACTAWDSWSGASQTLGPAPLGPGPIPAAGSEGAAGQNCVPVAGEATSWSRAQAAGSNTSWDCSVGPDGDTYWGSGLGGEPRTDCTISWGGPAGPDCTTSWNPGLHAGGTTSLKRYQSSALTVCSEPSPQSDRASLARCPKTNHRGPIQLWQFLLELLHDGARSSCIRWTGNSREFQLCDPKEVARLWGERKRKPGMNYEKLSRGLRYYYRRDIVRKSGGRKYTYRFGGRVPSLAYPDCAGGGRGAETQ
# How it was run: as §1
# ELF3 = target: T11, ELF3 (Homo sapiens, UniProt P78545 1-371); conditions: protein: recombinant; tags: N-terminal GST; dsDNA, one strand shown
# T11 sequence: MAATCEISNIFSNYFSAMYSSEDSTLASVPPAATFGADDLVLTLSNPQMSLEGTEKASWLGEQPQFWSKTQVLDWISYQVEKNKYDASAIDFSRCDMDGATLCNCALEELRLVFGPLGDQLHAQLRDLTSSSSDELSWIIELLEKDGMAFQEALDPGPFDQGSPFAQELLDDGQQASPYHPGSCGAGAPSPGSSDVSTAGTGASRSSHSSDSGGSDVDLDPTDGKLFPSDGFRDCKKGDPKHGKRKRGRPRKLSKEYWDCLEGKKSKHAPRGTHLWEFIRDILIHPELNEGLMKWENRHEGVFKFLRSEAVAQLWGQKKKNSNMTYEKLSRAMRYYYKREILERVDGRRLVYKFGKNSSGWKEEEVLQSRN
# How it was run: as §1
# CRX = CRX (Homo sapiens, UniProt O43186 1-299); conditions: protein: recombinant; tags: N-terminal GST; dsDNA, one strand shown
# Sequence of CRX (O43186 whole entry): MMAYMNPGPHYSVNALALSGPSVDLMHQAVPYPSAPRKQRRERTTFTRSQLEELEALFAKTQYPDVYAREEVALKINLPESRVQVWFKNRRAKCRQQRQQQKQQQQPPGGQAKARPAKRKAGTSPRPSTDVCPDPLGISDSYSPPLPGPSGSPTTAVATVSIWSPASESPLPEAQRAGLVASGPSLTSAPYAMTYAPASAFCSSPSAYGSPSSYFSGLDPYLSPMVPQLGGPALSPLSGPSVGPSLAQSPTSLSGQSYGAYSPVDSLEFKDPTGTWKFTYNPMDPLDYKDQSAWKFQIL
# How it was run: as §1
# ETV1 = ETV1 (Homo sapiens, UniProt P50549 1-477); conditions: protein: recombinant; tags: N-terminal GST; dsDNA, one strand shown
# Sequence of ETV1 (P50549 whole entry): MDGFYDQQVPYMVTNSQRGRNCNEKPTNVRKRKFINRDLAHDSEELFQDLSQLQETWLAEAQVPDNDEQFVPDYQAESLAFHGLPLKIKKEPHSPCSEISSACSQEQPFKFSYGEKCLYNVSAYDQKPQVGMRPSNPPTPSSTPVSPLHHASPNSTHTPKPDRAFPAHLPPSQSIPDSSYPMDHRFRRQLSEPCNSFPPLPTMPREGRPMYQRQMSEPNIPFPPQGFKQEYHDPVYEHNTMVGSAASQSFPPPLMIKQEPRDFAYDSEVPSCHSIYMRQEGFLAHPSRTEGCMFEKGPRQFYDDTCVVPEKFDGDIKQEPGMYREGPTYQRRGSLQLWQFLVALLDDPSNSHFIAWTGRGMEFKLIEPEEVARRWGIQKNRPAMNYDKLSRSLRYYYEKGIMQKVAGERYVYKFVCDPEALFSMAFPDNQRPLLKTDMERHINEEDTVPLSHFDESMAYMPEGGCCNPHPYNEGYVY
# How it was run: as §1
sequence,measurement,setting,value
TGCTTT,binding signal,FLI1,"1.13 fold enrichment (6-mer frequency, TF over GST control)"
same,binding signal,ELK1,"1.12 fold enrichment (6-mer frequency, TF over GST control)"
same,binding signal,GABPA,"1.12 fold enrichment (6-mer frequency, TF over GST control)"
same,binding signal,ERG,"1.02 fold enrichment (6-mer frequency, TF over GST control)"
same,binding signal,ELF1,"1.1 fold enrichment (6-mer frequency, TF over GST control)"
same,binding signal,EHF,"1.04 fold enrichment (6-mer frequency, TF over GST control)"
same,binding signal,SPI1,"1.14 fold enrichment (6-mer frequency, TF over GST control)"
same,binding signal,SPIB,"1.08 fold enrichment (6-mer frequency, TF over GST control)"
same,binding signal,ELK3,"1.1 fold enrichment (6-mer frequency, TF over GST control)"
same,binding signal,FEV,"1.05 fold enrichment (6-mer frequency, TF over GST control)"
same,binding signal,ETV5,"1.05 fold enrichment (6-mer frequency, TF over GST control)"
same,binding signal,HSF1,"1.05 fold enrichment (6-mer frequency, TF over GST control)"
same,binding signal,SPIC,"1.16 fold enrichment (6-mer frequency, TF over GST control)"
same,binding signal,ELF4,"1.14 fold enrichment (6-mer frequency, TF over GST control)"
same,binding signal,ELK4,"1.23 fold enrichment (6-mer frequency, TF over GST control)"
same,binding signal,ETV2,"1.12 fold enrichment (6-mer frequency, TF over GST control)"
same,binding signal,ELF3,"1.05 fold enrichment (6-mer frequency, TF over GST control)"
same,binding signal,CRX,"1.09 fold enrichment (6-mer frequency, TF over GST control)"
same,binding signal,ETV1,"1.06 fold enrichment (6-mer frequency, TF over GST control)"
